Molecules are shown by their SMILES. Calls of active or inactive are those of the source.

The text below walks through data of PubChem BioAssay.

A short description of assay [1]: compounds binding Alexa647 anti-His antibody – biochemical, small-molecule microarray, 635 nm fluorescence, artefact control for SMM control protein annotation, primary screen (AID 1128).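 Further: score merges feature fluorescence with signal-to-noise for each printed compound spot.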 The following applies: higher = more signal.
Assay [2] deals with Human papillomavirus type 1a E7 protein (residues 1-88). The assay is described as follows: HPV1a E7 small-molecule binders, primary screen, biochemical, small-molecule microarray, residues 1-88, 635 nm (AID 1129). The following applies: small-molecule microarray binding, fluorescence 635 nm; higher = more signal.
Assay [3] concerns the target Focal adhesion kinase 1 (Homo sapiens) (UniProt Q05397). The assay is described as follows: PTK2 protein binding on printed compound slides – biochemical, small-molecule microarray, 635/667 nm fluorescence, BSA, DTT, primary screen (AID 1130).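 Further: composite of spot emission at 667 nm and signal to noise over triplicate slides.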 Particulars: 635 nm fluorescence, higher = more signal.
Assay [4] concerns Fibrinogen (Alexa647-labelled). The assay is described as follows: Alexa647-fibrinogen binding to printed small molecules – biochemical, small-molecule microarray, 635/667 nm fluorescence, artefact control for SMM control-protein annotation, profiling panel (AID 1131).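 Further: z-score merges 667 nm fluorescence with per-spot signal-to-noise over triplicate slides.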 Particulars: fibrinogen-A647 binding fluorescence, higher = more signal.
Assay [5] addresses Follistatin (Homo sapiens) (UniProt P19883). The assay is described as follows: FST protein binding to printed compounds – biochemical, small-molecule microarray, 635/667 nm fluorescence, primary screen (AID 1132). Particulars: 635 nm fluorescence, higher = more signal.
The target of assay [6] is Fibroblast growth factor 2 (Homo sapiens) (UniProt P09038). The assay is described as follows: basic fibroblast growth factor binding to printed compounds – biochemical, small-molecule microarray, 635/667 nm fluorescence, primary screen (AID 1133). The following applies: FGF2, fluorescence 635/667, higher = more signal.
Assay [7] is described as follows: JC-1 mitochondrial potential readout, lung cancer cells – cell-based, A549, JC-1 fluorescence, basal, 24 h, 100 nL, profiling panel (AID 1138).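 Further: A549 lung adenocarcinoma cells under basal conditions with no added stimulus; test concentration not given here.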 The following applies: higher = more signal.
For assay [8], the system named is Lefty1. The assay is described as follows: Lefty1 protein binding to printed compounds – biochemical, small-molecule microarray, 635/667 nm fluorescence, primary screen (AID 1139). Particulars: fluorescence 635/667, higher = more signal.
Assay [9] relates to wheat germ agglutinin (Triticum aestivum), Alexa647-labelled. The assay is described as follows: Alexa647-WGA lectin binding to printed small molecules – biochemical, small-molecule microarray, 635/667 nm fluorescence, artefact control for SMM control-protein annotation, profiling panel (AID 1140).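 Further: score merges 667 nm feature emission with signal to noise over triplicate slides.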 The following applies: WGA-A647 binding, 635 nm fluorescence, higher = more signal.

Assay [10] has as its target Luciferin 4-monooxygenase (Photinus pyralis) (UniProt P08659). The assay is described as follows: inhibition of purified Photinus pyralis luciferase – biochemical, luminescence, purified enzyme, 2006 set, primary screen (AID 1141).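 Further: cell-free assay with purified firefly luciferase at 100 ng per well in PBS; test concentration not given here.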 Particulars: purified firefly luciferase, SteadyGlo luminescence, 30 min; higher = more signal, called active from +8 up or from −8 down.

Chain of Follistatin (Homo sapiens) (P19883 whole entry, looked up): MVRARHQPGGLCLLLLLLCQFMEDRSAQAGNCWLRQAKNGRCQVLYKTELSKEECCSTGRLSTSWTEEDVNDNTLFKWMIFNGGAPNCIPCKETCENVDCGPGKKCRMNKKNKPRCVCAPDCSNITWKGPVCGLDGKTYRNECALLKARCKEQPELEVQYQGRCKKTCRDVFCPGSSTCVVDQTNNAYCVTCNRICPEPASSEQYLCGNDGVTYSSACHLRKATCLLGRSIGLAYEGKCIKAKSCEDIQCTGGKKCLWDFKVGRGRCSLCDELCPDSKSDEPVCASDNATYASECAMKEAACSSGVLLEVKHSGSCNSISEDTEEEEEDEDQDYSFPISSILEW
Chain of Luciferin 4-monooxygenase (Photinus pyralis) (P08659 whole entry, looked up): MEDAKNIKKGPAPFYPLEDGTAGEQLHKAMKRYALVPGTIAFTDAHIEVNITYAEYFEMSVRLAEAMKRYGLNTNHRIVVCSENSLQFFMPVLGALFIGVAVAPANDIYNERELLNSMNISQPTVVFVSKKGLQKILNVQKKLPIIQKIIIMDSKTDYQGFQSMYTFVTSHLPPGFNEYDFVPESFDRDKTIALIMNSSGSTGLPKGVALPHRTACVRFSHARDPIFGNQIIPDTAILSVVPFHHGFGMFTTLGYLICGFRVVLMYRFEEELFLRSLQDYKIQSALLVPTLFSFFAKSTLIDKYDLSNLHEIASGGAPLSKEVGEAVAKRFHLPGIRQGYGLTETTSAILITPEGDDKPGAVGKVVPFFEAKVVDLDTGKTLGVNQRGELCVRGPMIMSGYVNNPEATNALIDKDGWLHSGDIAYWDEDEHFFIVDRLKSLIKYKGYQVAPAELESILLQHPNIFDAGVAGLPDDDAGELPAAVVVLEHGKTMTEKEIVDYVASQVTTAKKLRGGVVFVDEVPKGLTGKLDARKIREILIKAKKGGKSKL
Chain of Focal adhesion kinase 1 (Homo sapiens) (Q05397 whole entry, looked up): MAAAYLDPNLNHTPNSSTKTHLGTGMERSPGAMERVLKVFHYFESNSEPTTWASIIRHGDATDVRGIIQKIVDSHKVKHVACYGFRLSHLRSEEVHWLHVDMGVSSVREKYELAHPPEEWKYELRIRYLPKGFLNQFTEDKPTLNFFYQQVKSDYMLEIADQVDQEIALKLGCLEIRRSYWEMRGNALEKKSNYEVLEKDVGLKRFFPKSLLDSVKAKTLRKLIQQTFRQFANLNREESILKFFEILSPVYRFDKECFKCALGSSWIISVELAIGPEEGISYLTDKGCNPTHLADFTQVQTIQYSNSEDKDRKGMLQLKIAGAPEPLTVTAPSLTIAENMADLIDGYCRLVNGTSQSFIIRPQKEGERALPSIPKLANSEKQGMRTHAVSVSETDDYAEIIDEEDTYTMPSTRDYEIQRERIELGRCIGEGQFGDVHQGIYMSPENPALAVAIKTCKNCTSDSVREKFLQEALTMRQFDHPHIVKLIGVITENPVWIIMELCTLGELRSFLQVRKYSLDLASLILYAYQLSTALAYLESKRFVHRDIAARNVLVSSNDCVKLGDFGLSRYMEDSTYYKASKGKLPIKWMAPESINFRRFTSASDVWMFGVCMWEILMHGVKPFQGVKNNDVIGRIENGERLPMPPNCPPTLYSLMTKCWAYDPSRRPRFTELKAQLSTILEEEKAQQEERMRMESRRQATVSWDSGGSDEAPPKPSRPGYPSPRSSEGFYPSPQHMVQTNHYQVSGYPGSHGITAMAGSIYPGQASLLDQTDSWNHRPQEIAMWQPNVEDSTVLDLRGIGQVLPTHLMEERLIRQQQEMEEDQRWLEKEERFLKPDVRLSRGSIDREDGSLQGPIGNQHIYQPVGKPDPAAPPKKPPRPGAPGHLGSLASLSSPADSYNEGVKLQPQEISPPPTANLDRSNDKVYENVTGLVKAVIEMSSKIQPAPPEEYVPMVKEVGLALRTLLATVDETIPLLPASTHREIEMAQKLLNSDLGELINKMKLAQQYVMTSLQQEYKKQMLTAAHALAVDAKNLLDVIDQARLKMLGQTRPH
Chain of Fibroblast growth factor 2 (Homo sapiens) (P09038 whole entry, looked up): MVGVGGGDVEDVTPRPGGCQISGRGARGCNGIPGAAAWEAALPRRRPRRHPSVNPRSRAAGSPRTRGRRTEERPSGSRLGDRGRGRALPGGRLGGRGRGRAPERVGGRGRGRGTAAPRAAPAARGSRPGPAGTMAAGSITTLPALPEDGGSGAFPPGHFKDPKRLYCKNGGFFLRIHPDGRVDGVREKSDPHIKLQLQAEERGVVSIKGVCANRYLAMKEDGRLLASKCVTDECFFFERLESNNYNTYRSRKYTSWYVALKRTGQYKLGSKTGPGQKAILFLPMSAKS

With `CCOC(=O)C[C@H]1[C@H](OC(=O)c2ccccc2-c2ccccc2)[C@@H](NC(=O)Cc2ccc(OC)cc2)c2cc(OCCCO)ccc2N1C(=O)c1ccccc1`, the composite z-score in [1] is -0.269; in [2] it was -0.371; in [3] it was 0.145; in assay [4], -0.449; in [5], 0.23; in [6], -0.443. Also, the composite z-score in assay [8] was 0.189; in assay [9] it was -0.0397. Also, the z-score in [7] is 0.362; in assay [10], 0.474 (inactive).
As for `COc1ccc(CCNC(=O)[C@@]2(c3ccc([N+](=O)[O-])cc3)CC(=O)N(CC34CC5CC(CC(C5)C3)C4)[C@@H]2c2ccc(CO)cc2)cc1`, the composite z-score came to 1.59 in [1]; 1.17 in [2]; 0.397 in assay [3]; 0.347 in assay [4]; 1.41 in assay [5]; 1.21 in assay [6]. Moreover, the results for the composite z-score in assay [8] and in assay [9] were 0.981 and -0.037, respectively. Further, the z-score in [7] was -0.483; in assay [10] it was 0.41 (inactive).
On to `CCOC(=O)C[C@H]1[C@H](OC(=O)c2ccc(-c3ccccc3)cc2)[C@@H](NC(=O)c2ccc(-c3ccccc3)cc2)c2cc(OCCCO)ccc2N1C(=O)Cc1ccc(OC)cc1`, for which the composite z-score in [1] was 0.296; in assay [2], 0.226; in [3], 0.315; in assay [4], 0.656; in [5], 0.13; in assay [6] it was -0.167. The figures for the composite z-score in assay [8] and in [9] were -0.245 and -0.0591, respectively. For the same compound, the z-score in assay [7] is 0.322; in [10], 0.735 (inactive).
Turning to `CC(C)(C)N1CC=CC23O[C@@H]4/C=C\CCCOC(=O)C4[C@H]2C(=O)N(CCO)[C@@H]3C1=O` (stereo not given in full), the composite z-score was 0.543 in assay [1]; 0.193 in [2]; 0.19 in assay [3]; -0.233 in [4]; -0.993 in assay [5]; -0.57 in assay [6]. Also, the composite z-score in assay [8] was -0.86; in assay [9] it was 0.0851. Also, the values for the z-score in assay [7] and in assay [10] were -0.913 and 0.885 (inactive), respectively.
`CC(=O)Nc1cc(Br)ccc1C(=O)O`: the composite z-score in [1] is 0.0952; in assay [2], 0.747; in assay [3] it was -0.0817; in [4], 0.805; in assay [5], 0.0564; in assay [6], -0.129. Besides, the values for the composite z-score in [8] and in assay [9] were -0.0658 and 0.625, respectively. The z-score was 0.204 in assay [7] and -0.592 (inactive) in assay [10].
As for `CCCC[C@H]1OB(O)C[C@H]2C1=C(C)C[C@H]1C(=O)N(Cc3ccccc3)C(=O)[C@H]12`, the composite z-score in assay [1] stood at 0.201; in [2] it was 0.366; in assay [3], 0.553; in assay [4] it was 0.311; in [5] it was 0.797; in assay [6] it was 1.26. The composite z-score is 0.63 in assay [8] and -0.144 in assay [9]. The z-score in assay [7] was 0.625; in assay [10], -1.15 (inactive).
As to `CC(C)(C)OC(=O)CC[C@@]1(C(=O)NCCN2CCOCC2)N=C(c2ccc(OCCCO)cc2)O[C@@H]1c1ccccc1`, the composite z-score came out at 1.37 in [1]; 1.19 in [2]; 0.111 in [3]; 1.01 in [4]; 1.28 in assay [5]; 0.695 in assay [6]. Besides, the composite z-score in [8] was determined as 0.499; in assay [9] it was 1.22. Further, the z-score in assay [7] was 1.59; in assay [10], -1.66 (inactive).
On to `COCC1=C2[C@@H](CCc3ccccc3)OB(O)C[C@@H]2[C@@H]2C(=O)N(Cc3ccccc3)C(=O)[C@@H]2C1`, for which the composite z-score was -0.0926 in assay [1]; -0.147 in assay [2]; -0.138 in [3]; 1 in assay [4]; 0.193 in assay [5]; -0.0119 in assay [6]. The composite z-score worked out at 0.261 in [8] and 0.397 in [9]. The z-score in [7] is 0.092; in assay [10], -0.683 (inactive).
As for `C=CCOC(=O)[C@H]1[C@@H]2C(=O)O[C@@H](c3ccccc3)[C@@H](c3ccccc3)N2[C@@H](c2ccc(OCCOC(=O)[C@@H]3C[C@@H]4C(=O)NCC(=O)N4[C@@H]3c3ccc(O)cc3)cc2)[C@]12C(=O)Nc1ccccc12`, the composite z-score in assay [1] was 1.56; in [2] it was 1.19; in assay [3], 0.564; in assay [4], 0.478; in assay [5] it was 1.35; in [6], 1.72. The composite z-score is 1.18 in [8] and -0.233 in assay [9]. The z-score is -1.43 in assay [7] and -2.56 (inactive) in assay [10].
On to `CCC[C@@H]1C=C(C(=O)O)[C@H](c2ccc(C)cc2)N1S(=O)(=O)c1ccc(C)cc1`, for which the composite z-score was 1.65 in assay [1]; 1.29 in [2]; 0.354 in assay [3]; 1.04 in [4]; 0.118 in assay [5]; -0.502 in assay [6]. Moreover, the composite z-score in assay [8] is -0.234; in assay [9], 0.945. Further, the z-score in assay [7] was -0.564; in assay [10], 1.79 (inactive).
Take `C=C[C@@H](COC(C)=O)N(Cc1ccccc1[N+](=O)[O-])S(=O)(=O)c1ccc(Br)cc1`: the composite z-score came to 2.18 in assay [1]; 1.11 in [2]; 0.547 in assay [3]; 0.619 in [4]; 1.42 in [5]; 1.51 in [6]. Further, the composite z-score was found to be 0.929 in assay [8] and 0.567 in assay [9]. In addition, the values for the z-score in [7] and in assay [10] were 0.505 and 0.335 (inactive), respectively.
`COCCOC(=O)N1C(=O)[C@@]2(c3cc(C#CC4=CCCCC4)ccc31)[C@H](C(=O)NC[C@H](O)c1ccccc1)[C@H]1C(=O)O[C@H](c3ccccc3)[C@H](c3ccccc3)N1[C@@H]2c1ccc(O)cc1`: the composite z-score came out at 0.0524 in [1]; 1.19 in assay [2]; 0.703 in [3]; 0.86 in assay [4]; 1.32 in [5]; 1.32 in assay [6]. Moreover, the composite z-score in assay [8] turned out to be 0.861; in assay [9], 0.845. Further, the z-score in [7] was -1.23; in assay [10], -1.31 (inactive).
`COC(=O)c1ccc(OC)c(/C=C\CC(OC(C)=O)c2ccccc2)c1` (stereo not given): the composite z-score in [1] was 0.838; in [2] it was 0.255; in [3] it was -0.0638; in assay [4], 0.775; in assay [5], 0.946; in assay [6] it was 0.933. Moreover, the composite z-score in assay [8] amounted to 0.741; in [9], 1.11. Besides, the z-score in assay [7] was -0.363; in [10], -0.454 (inactive).
As to `CC(C)c1ccc(NN2C(C(O)c3cccc(O)c3)C=CC3C(=O)N(c4ccccc4)C(=O)C32)cc1` (stereo not given), the composite z-score in [1] is 1.16; in assay [2] it was 1.25; in assay [3], 0.781; in assay [4] it was 0.992; in assay [5], 1.35; in assay [6] it was -0.179. Moreover, the composite z-score in assay [8] turned out to be 0.61; in assay [9] it was 0.754. The z-score in assay [7] was 0.116; in assay [10], -0.824 (inactive).
In the case of `CC(C)(C)OC(=O)CC[C@@]1(C(=O)O)N=C(c2ccc(OCCCO)cc2)O[C@@H]1c1ccccc1N=[N+]=[N-]`, the composite z-score was 1.5 in assay [1]; 0.826 in assay [2]; 2.08 in [3]; 0.482 in assay [4]; 0.589 in assay [5]; -0.349 in [6]. Besides, the composite z-score in assay [8] is -0.666; in [9], 1.28. Also, the z-score in assay [7] was -1.49; in assay [10] it was -12.1 (active).
As to `COC(=O)[C@@]1(Cc2ccc(OC)cc2)[C@H]2c3cc(C(=O)N4CCCC4)n(Cc4ccccn4)c3C[C@H]2CN1C(=O)c1ccccc1`, the composite z-score in assay [1] was 2.3; in [2] it was 1.26; in [3], 0.464; in [4], 0.8; in [5], 0.169; in assay [6], -0.332. The composite z-score in assay [8] is -0.467; in assay [9], 1.2. Moreover, the results for the z-score in assay [7] and in [10] were 1.37 and 1.91 (inactive), respectively.
